# Experimental data published in publication PMC5540273 (PLoS ONE, 2017).
# pKd: −log10 of the molar value.
# Key:
# DCAMKL3 = system: T1, DCAMKL3
# T1 construct: gene DCLK3
# DRAK2 = system: T2, DRAK2
# T2 construct: gene STK17B
# 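Further: kd values determined as follow-up on hits from a single-replicate KINOMEscan panel screen.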
smiles,measurement,setting,value
CC[C@@H]1CO[C@H](C(=O)Nc2ccccc2)CN1c1cc(-c2ccc3c(N)n[nH]c3c2)nc(NC)n1 [GSK2376236],pKd,DCAMKL3,6.24
CNc1nc(-c2ccc3c(N)n[nH]c3c2)cc(N2C[C@@H](C(=O)Nc3ccccc3)CC[C@H]2C)n1 [GSK2298859],pKd,DRAK2,7.08
COc1ccc(Nc2nccc(N3CCC(NC(=O)C(C)c4ccc(Cl)cc4)CC3)n2)cc1 (stereo not shown) [GSK1379812],pKd,DYRK1A,< 5.00
CNc1cc(-c2ccc3c(N)n[nH]c3c2)nc(N)n1 [GSK2224810],pKd,DYRK2,7.48
Cn1cncc1-c1cc2c(Nc3ccc(OCc4ccccc4)cc3)ncnc2cn1 [GW281179],pKd,EGFR,8.00
Cc1ccc(NC(=O)c2ccc(Cl)cc2)cc1-c1ccc(C(=O)Nc2ccncc2)cc1 [GSK1398467],pKd,EPHA3,< 5.00
Cc1ccc(-c2nc(Nc3ccncc3)c3ccccc3n2)s1 [GSK189015],pKd,EPHA5,< 5.00
